Data taken from PubChem BioAssay AID841 (Emory University Molecular Libraries Screening Center, 2007).
The whole screen tested about 140,000 compounds, of which about 2,100 (1.5%) were called active. Rule as the data show it: active = protection mostly above about 24% (no sharp cut-off); inactive = mostly below about 26%. The entries come from a sample that favours actives as a whole.

Assay: blockers of measles virus-induced cell death – single point, MLSMR library, absorbance, measles RdRp inhibitor project, primary screen (AID 841)
Conditions: Measles virus-infected cells, CPE protection, at 4 µM, stronger effect = higher value

| SMILES | protection (pct of control) |
| --- | --- |
| COc1ccc2c(c1)cc1n2CCN=C1NN | 25.1% (active) |
| COc1ccc(/C=C/C(=O)Nc2ccc3c(c2)OCCO3)cc1OC | 18.3% (inactive) |
| Cc1ccc(-c2csc(NC(=O)Cc3cccs3)n2)cc1C | 42.2% (active) |
| COc1ccc(CNC(=O)CN(Cc2ccc(Cl)cc2)S(C)(=O)=O)cc1 | 24.2% (inactive) |
| Cc1ccc(-c2nc3ccccc3[nH]2)cc1N | 6.87% (inactive) |
| Cc1ccc(C(=O)/C=C/c2c(C)nn(-c3ccccc3)c2Cl)cc1 | 60.1% (active) |
| Cc1cc(NS(=O)(=O)c2ccc(NC(=S)NC(=O)c3ccc(F)cc3Cl)cc2)no1 | 9.68% (inactive) |
| CC1(C)CC(=O)C(C=NCCC2=CCCCC2)=C(O)C1 | 36.1% (active) |
| CCOc1cc(/C=N/O)ccc1OCc1ccccc1F | 36.5% (active) |
| CCc1cccc(NC(=O)CCC(=O)O)c1 | 4.18% (inactive) |
| Fc1c(F)c(C(F)(F)F)c(F)c(F)c1N1CCN(c2ccc3nnc(C(F)(F)F)n3n2)CC1 | 52.3% (active) |
| COc1ccc(CN2C(=O)CC(Cc3ccc(C)cc3)C2=O)cc1OC (centres undefined) | 7.23% (inactive) |
| COc1ccc(NC(=O)Cn2c(=O)n(Cc3ccco3)c(=O)c3ccccc32)cc1 | 4.73% (inactive) |
| Cc1cc(C)c(NC(=O)CS(=O)CC(=O)Nc2cccnc2)c(C)c1 (centres undefined) | 56.7% (active) |
| COc1ccc(OC)c(C2C3=C(N=c4s/c(=C\c5cccc(O)c5)c(=O)n42)c2ccccc2CC3)c1 (centres undefined) | 10.7% (inactive) |
| O=C(COc1ccc(/C=N/NC(=O)c2ccc(O)cc2)cc1)Nc1ccc([N+](=O)[O-])cc1 | 40.1% (active) |
| COC(=O)c1ccccc1NC(=O)CSc1nnnn1C | 30.8% (inactive) |
| O=C(Nc1cccc(NC(=O)N2CCN(c3ccccc3)CC2)c1)N1CCN(c2ccccc2)CC1 | 27.8% (inactive) |
| CCCCC(=O)Nc1ccc2c(c1)OCCO2 | 11% (inactive) |
| NC1=NC(=O)C(Cc2cccc(Cl)c2Cl)S1 (centres undefined) | 22.3% (inactive) |
| Cc1nc(-c2ccccc2)cn2c1nc1ccccc12 | 23.6% (inactive) |
| CCNC(=S)N1CCN(C(=O)c2ccco2)CC1 | 9.63% (inactive) |
| COc1ccc(S(=O)(=O)NC(C)C)cc1C(=O)NC1CCCCC1 | 6.76% (inactive) |
| CCC(=O)Nc1sc(C(=O)N2CCCCC2)c(C)c1C#N | 34.3% (active) |

| SMILES | protection (pct of control) |
| --- | --- |
| CCCSc1nc2c(c(=O)n(C)c(=O)n2C)n1Cc1ccc(C)cc1 | 16.6% (inactive) |
| CN1CCN(S(=O)(=O)c2ccc(NC(=S)NC(=O)C3CC3)cc2)CC1 | 7.47% (inactive) |
| COc1ccc(OC)c(/C=N/NC(=O)CSc2nnc(C)n2-c2ccccc2)c1 | 6.95% (inactive) |
| CCN(CC)S(=O)(=O)c1ccc(C)c(NC(=O)COc2ccc(Br)cc2Cl)c1 | 52.8% (active) |
| Cn1cnc(C(F)(F)F)c1-c1ccc([N+](=O)[O-])cc1 | 14.3% (inactive) |
| O=C(CS(=O)(=O)Cc1ccccc1)Nc1cccnc1 | 20.4% (inactive) |
| CCn1c(C(C)NC(=O)c2ccc(C)cc2)n[nH]c1=S (centres undefined) | 13.2% (inactive) |
| Cc1ccc2nc(SCc3cn4c(C)cc(C)nc4n3)[nH]c2c1 | 15.7% (inactive) |
| CCc1ccc(NC2Nc3cc(C)nn3S2)cc1 (centres undefined) | 40.8% (active) |
| COC(=O)c1ccc(C(=O)OC)c(NC(=S)N2CCN(c3cc(Cl)ccc3C)CC2)c1 | 6.62% (inactive) |
| O=C(CCc1[nH]c2ccccc2c1Sc1ccccc1)N(CCO)CCO | 8.37% (inactive) |
| COC(=O)[C@H](Cc1ccccc1)NC(=O)N1CC(C)OC(C)C1 (some centres undefined) | 13.1% (inactive) |
| CC(=O)N1CCN(CCN=CC2=C(O)CC(C)(C)CC2=O)CC1 | 2.75% (inactive) |
| COc1ccc(NC(=O)COC(=O)c2ccc(NS(=O)(=O)/C=C/c3ccccc3)cc2)cc1 | 6.22% (inactive) |
| C=CCN(c1ccc(C(=O)Nc2cc(C)cc(C)c2)cc1)S(C)(=O)=O | 12.6% (inactive) |
| COC(=O)C(C)Oc1ccc2c(-c3cccc([N+](=O)[O-])c3)cc(=O)oc2c1 (centres undefined) | 4.97% (inactive) |
| CCCCNS(=O)(=O)c1ccc2nc(SCC(=O)Nc3cc(C)cc(C)c3)[nH]c2c1 | 6.86% (inactive) |
| COc1cc(/C=N/n2c(C)n[nH]c2=S)ccc1OCc1ccccc1 | 79.2% (active) |
| CN(C)/C(=N\OC(=O)c1ccccc1)c1nonc1N | 10.6% (inactive) |
| Cc1ccc(Cn2ccc(NC(=O)c3cc(C(C)C)on3)n2)cc1 | 10.8% (inactive) |
| Cc1ccc(S(=O)(=O)N2CCCC2C(=O)OCc2nc3sc(C)c(C)c3c(=O)[nH]2)cc1 (centres undefined) | 4.09% (inactive) |
| COc1ccc(NC(=O)c2sc(N3CCOCC3)nc2-c2ccccc2)c(OC)c1 | 7.3% (inactive) |
| COc1cc(C2C(N3C(=O)c4ccccc4C3=O)C(=O)N2c2ccc(C)c(C)c2)cc(OC)c1OC (centres undefined) | 9.11% (inactive) |
| O=C1CCCC(O)=C1N=Nc1ccc2ncsc2c1 | 4.07% (inactive) |

| SMILES | protection (pct of control) |
| --- | --- |
| COc1ccc(Cl)cc1C(=O)NCC#N | 16.7% (inactive) |
| CCOc1ccc(/C=N/NC(=O)C(C)Sc2ccccn2)cc1OCC (centres undefined) | 3.61% (inactive) |
| Cc1ccc(S(=O)(=O)NCC(=O)N(CC(=O)NC(C)(C)C)Cc2cccs2)cc1 | 32.1% (active) |
| CCOC(=O)Cc1csc(SCC(=O)NC(C)C23CC4CC(CC(C4)C2)C3)n1 (centres undefined) | 4.07% (inactive) |
| Cc1noc(/C=C/c2ccco2)c1S(=O)(=O)N1CCC(C(=O)Nc2ccc(Cl)cn2)CC1 | 7.95% (inactive) |
| CCNc1ccc(C(=O)OCC(=O)N2c3ccccc3NC(=O)C2(C)C)cc1[N+](=O)[O-] | 5.03% (inactive) |
| CC(=O)c1ccc(N2CCN(C(=O)c3ccc4nc[nH]c4c3)CC2)cc1 | 20.3% (inactive) |
| Cc1cc(Cl)ccc1OCCCC(=O)NCc1ccncc1 | 6.27% (inactive) |
| CCCCCC(=O)Nc1ccc(C(=O)N/N=C/c2ccc([N+](=O)[O-])cc2)cc1 | 25.1% (inactive) |
| COc1ccccc1NC(=O)CSc1nnc(Cc2cccn2C)n1-c1ccc(F)cc1 | 15.6% (inactive) |
| COc1cc(OC)c(C(=O)Nc2ccccc2-c2ccccc2)cc1OC | 39.7% (inactive) |
| Cc1nc(Cl)c2oc3ccccc3c2n1 | 18.2% (inactive) |
| Cc1cc(C)c(S(=O)(=O)N2C=CC(C(F)(F)F)=NCC2)c(C)c1 | 30.8% (active) |
| Cc1ccccc1C1=NC(C(F)(F)F)(C(F)(F)F)c2c(n(-c3ccc(F)cc3)c(=O)[nH]c2=O)N1 | 14.5% (inactive) |
| O=C(NNC1CC(=O)N(c2cccc(Cl)c2)C1=O)c1cccnc1 (centres undefined) | 8.5% (inactive) |
| C/C(CC(=O)Nc1cccc(F)c1)=N\NC(=O)C(=O)NC1CCCCC1 | 2.76% (inactive) |
| Cc1ccnc(N2CCCC(C(=O)Nc3cc(F)ccc3C)C2)n1 (centres undefined) | 46.4% (active) |
| Cc1nn(-c2ccccc2)c(Cl)c1/C=C/C(=O)c1ccc(O)cc1 | 21.9% (inactive) |
| CCOc1ccc(S(=O)(=O)n2ccnc2)c2ccccc12 | 40.7% (active) |
| CCOc1ccc(-c2n[nH]c(=S)n2/N=C/c2cc3c(cc2[N+](=O)[O-])OCO3)cc1 | 2.01% (inactive) |
| O=C(Nc1cccc(S(=O)(=O)N2CCCCC2)c1)c1ccc2c(c1)OCO2 | 8.22% (inactive) |
| CCCCCCOC(=O)NCC(O)c1ccccc1 (centres undefined) | 31.3% (active) |
| O=[N+]([O-])c1ccccc1SNc1ccccn1 | 4.84% (inactive) |
| COC(=O)c1ccc(C(=O)OC)c(NC(=S)N2CCN(c3ccc(F)cc3)CC2)c1 | 54.6% (active) |

| SMILES | protection (pct of control) |
| --- | --- |
| O=C(CCSCCc1ccccn1)Nc1nccs1 | 45.9% (active) |
| O=C(N/N=C\c1ccc(Br)cc1)c1ccc(Cn2cccn2)o1 | 5.4% (inactive) |
| CCOc1ccc(N2C(=O)/C(=C/c3ccc(C)o3)N(C)C2=S)cc1 | 19.4% (inactive) |
| O=C(CSc1ncn[nH]1)Nc1nsc(-c2ccccc2)n1 | 2.9% (inactive) |
| Cn1c2c(c(=O)n(C)c1=O)C1c3ccccc3OCC1C(C)(C)O2 (centres undefined) | 12.9% (inactive) |
| Cc1cccc(NC(=O)/C=C/c2ccc3c(c2)OCO3)n1 | 46.6% (active) |
| CC(=O)Cc1nsc(NC(=O)c2csc3c2CCCC3)n1 | 2.51% (inactive) |
| O=C(CN1C(=O)c2cccc3cccc(c23)C1=O)N1CCCCC1 | 4.32% (inactive) |
| COC(=O)c1ccc(NC(=O)CSc2nnc(Cc3cccn3C)n2-c2ccc(F)cc2)cc1 | 43.4% (active) |
| CCn1cc(CNC(=O)c2cc([N+](=O)[O-])c(C)c([N+](=O)[O-])c2)cn1 | 3.52% (inactive) |
| Cc1ccc(N=C2NC(=O)c3cccc([N+](=O)[O-])c32)cc1 | 8.24% (inactive) |
| O=C(C1CCCO1)N1CCN(C(=S)Nc2cccc(Cl)c2)CC1 (centres undefined) | 19.2% (inactive) |
| C/C(Cc1ccccc1)=N\NC(=O)CNC(=O)c1cccc(Br)c1 | 4.73% (inactive) |
| Cc1ccc2nsnc2c1NC(=O)c1ccccc1[N+](=O)[O-] | 5.19% (inactive) |
| CSCc1cc(N2CCOCC2)nc(SCc2ccc(Cl)cc2Cl)n1 | 71.8% (active) |
| Cc1ccc(NC(=O)CSCC(=O)NC2CCCCC2)cc1 | 36.4% (inactive) |
| Cn1ncc2c(Nc3cccc4ccccc34)ncnc21 | 3.59% (inactive) |
| CCOC(=O)c1c(-c2ccccc2)csc1NC(=S)NC(=O)c1ccccc1 | 9.01% (inactive) |
| Cc1n[nH]c(=S)n1/N=C/c1ccc(Br)o1 | 7.57% (inactive) |
| Cc1cccc(-n2c(N)cc(=O)nc2SC(C)C(=O)NC2CCCCC2)c1 (centres undefined) | 20.2% (inactive) |
| N=C(N)SCc1cccc2ccccc12 | 32.9% (inactive) |
| Cc1cccc(NC(=O)COc2ccc(Br)cc2C)n1 | 6.52% (inactive) |
